According to PubChem BioAssay (EPA / NIEHS):
Inconclusive results are not listed. Active and inactive are the calls of the source. Rule for the calls: active = hit-call score of the fitted dose curve at least 0.9, where 1 is the maximum; inconclusive = response in the unintended direction; inactive = score below 0.9.

These compounds were tested against Cellular tumor antigen p53 (Homo sapiens) (UniProt P04637) (assay: TOX21_p53_BLA_p2_ratio: Tox21 HCT-116 p53 Agonism Beta-lactamase Assay, Ratio, Phase 2 (AID 2283592)).
How it was run: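 Human colon HCT116 cells with an inducible p53 beta-lactamase reporter are exposed to test chemicals for 16 h at 37C. Reporter induction is read as the 460/530 nm emission ratio after CCF4-AM loading, normalized to DMSO.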

Chain of Cellular tumor antigen p53 (Homo sapiens) (P04637 whole entry, looked up): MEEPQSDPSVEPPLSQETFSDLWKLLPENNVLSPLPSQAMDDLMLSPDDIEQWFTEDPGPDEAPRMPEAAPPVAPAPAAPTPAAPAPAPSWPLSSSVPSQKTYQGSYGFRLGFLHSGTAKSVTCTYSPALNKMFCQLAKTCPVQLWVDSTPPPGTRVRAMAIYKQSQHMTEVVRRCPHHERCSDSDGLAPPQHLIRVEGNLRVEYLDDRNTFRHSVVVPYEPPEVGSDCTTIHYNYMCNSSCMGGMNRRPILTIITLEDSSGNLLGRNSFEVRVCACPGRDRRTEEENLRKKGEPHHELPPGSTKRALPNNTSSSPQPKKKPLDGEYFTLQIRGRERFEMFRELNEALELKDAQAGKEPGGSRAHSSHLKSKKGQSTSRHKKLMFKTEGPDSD

Row | Compound | outcome | AC50
1 | Clc1ccc([C@@H]2C[C@H]3CC[C@@H]2N3)cn1 | inactive | –
2 | CCCCC#N | inactive | –
3 | Oc1cc(Cl)c(Cl)c(Cl)c1Cl | – | 5.97 µM (active)
4 | CC(=O)Nc1cc([As](=O)(O)O)ccc1O | inactive | –
5 | CCOP(=O)(OCC)SCCSCC (tested in a mixture with another compound) | inactive | –
6 | CC(C)CC(C)N (stereo not drawn) | inactive | –
7 | CCCCCc1cc(O)c2c(c1)OC(C)(C)c1ccc(C)cc1-2 | – | 22.3 µM (active)
8 | O=NN1CCN(N=O)CC1 | inactive | –
9 | O=c1ccc2cc(O[C@@H]3O[C@H](CO)[C@@H](O)[C@H](O)[C@H]3O)c(O)cc2o1 | – | 10.3 µM (active)
10 | NCC(O)c1ccc(O)cc1 (stereo not drawn) | inactive | –
11 | CN[C@H]1C[C@@H](N)[C@H](O)[C@@H](O[C@@H]2O[C@H](CO)[C@H](O)[C@@H]3OC4(O[C@H]23)O[C@H](C(N)CO)[C@H](O)[C@H](O)C4O)[C@@H]1O (stereo partly drawn) | inactive | –
12 | CCCCCCCCCCCCN=C(N)N | inactive | –
13 | C[C@]12CCC(=O)C[C@@H]1CC[C@@H]1[C@@H]2CC[C@@]2(C)[C@H]1CC[C@]2(C)O | inactive | –
14 | Clc1ccc(-c2ccc(Cl)c(Cl)c2Cl)c(Cl)c1Cl | inactive | –
15 | Cc1ccccc1-n1c(C)nc2ccccc2c1=O | inactive | –
16 | CCC1(c2ccccc2)C(=O)NC(=O)NC1=O | inactive | –
17 | CC(C)(O)[C@@H]1[C@H]2OC(=O)[C@@H]1[C@]1(O)C[C@H]3O[C@]34C(=O)O[C@H]2[C@]14C (tested in a mixture with another compound) | inactive | –
18 | C[C@@H]1CC[C@@]2(OC1)O[C@H]1[C@@H](O)[C@H]3[C@@H]4CC[C@H]5C[C@@H](O[C@@H]6O[C@H](CO)[C@H](O[C@@H]7O[C@H](CO)[C@@H](O)[C@H](O[C@@H]8OC[C@@H](O)[C@H](O)[C@H]8O)[C@H]7O[C@@H]7O[C@H](CO)[C@@H](O)[C@H](O[C@@H]8O[C@H](CO)[C@@H](O)[C@H](O)[C@H]8O)[C@H]7O)[C@H](O)[C@H]6O)[C@H](O)C[C@]5(C)[C@H]4CC[C@]3(C)[C@H]1[C@@H]2C | – | 39.1 µM (active)
